Compound activity: PubChem BioAssay, National Center for Advancing Translational Sciences (NCATS)
KB-V1 cytotox = KB-V1 MDR subline cytotoxicity; Potency, µM (doses to about 46.1 µM), hits mostly cytotoxic; KB-V1 MDR cells viability, CellTiter-Glo, 72 h; AID 1347076; 400,000 compounds, 3.4% hits; further: potency means the concentration at half of the fitted maximal effect; nearly all actives have a fitted effect of over 60% in size
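qHTS viability screen in drug-selected KB-V1 MDR cells: 72 h compound treatment at 37 degrees C, ATP luminescence end point.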
KB-3-1 cytotox = kills parental KB-3-1 adenocarcinoma cells; KB-3-1 viability, CellTiter-Glo ATP luminescence, 72 h; Potency, µM (series often up to 46.1 µM), hits mostly cytotoxic; 400,000 compounds, 1.4% hits; further: potency means the concentration at half of the fitted maximal effect; nearly all actives have a fitted effect of over 60% in size
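Viability of parental KB-3-1 cells, measured by CellTiter-Glo luminescence, followed a 72 h incubation at 37 °C with pinned compounds in phenol-red-free DMEM containing 10% FBS.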
HT1080NT lethal = kills 2HG-producing HT-1080-NT fibrosarcoma cells; HT-1080-NT fibrosarcoma viability, CellTiter-Glo ATP luminescence, 48 h; Potency, µM (highest dose often 46.1 µM), for inactives: at the highest dose activity, negative = less viability, hits mostly cytotoxic; 360,000 compounds, 1.6% hits; AID 686970;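 further: NT is the 2HG producing partner of a matched IDH1 knockdown line; potency means the concentration at half of the fitted maximal effect; 0% = DMSO-treated cells and -100% = media-only wells without cells; nearly all actives have a fitted effect of over 55% in size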
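Viability by CellTiter-Glo luminescence after 48 h compound exposure at 37C of HT-1080-NT cells (750/well, RPMI, 5% FBS). % activity scaled between DMSO wells and medium-only wells, then curve-fitted and categorized by curve class.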
HT1080 IDH1KD tx = toxicity to HT-1080 IDH1 knockdown cells (counter line); HT-1080 IDH1 knockdown viability, ATP luminescence, 48 h; Potency, µM (titrated, usually from 46.1 µM), without a hit: at the top dose activity, negative = toxicity, most hits filed as cytotoxic; 360,000 compounds, 2% hits;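 further: potency means the concentration at half of the fitted maximal effect; 0% = DMSO wells and -100% = cell-free medium wells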
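Using the IDH1-knockdown HT-1080 line run in the same batch and compound series as the NT line, viability after 48 h at 37 °C was determined by CellTiter-Glo luminescence and expressed as % activity.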
IL-1B inflam inh = inhibitors of inflammasome signaling (IL-1 beta secretion). THP-1 LPS/ATP IL-1B secretion, AlphaLISA, 16 h; hits give low values. 360,000 compounds, 4.7% hits. activity change, % at 57.5 µM; in the data active means activity change below about -50%; inconclusive means mostly about -30% to -49%
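Secreted IL-1B measured by AlphaLISA bead assay after 16 h compound exposure of THP-1 cells; compounds (final up to 57.5 uM) added 1 h before LPS (250 ng/mL) and ATP (1.25 mM) stimulation; lower signal means less secretion.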
Numbers without * were called inactive; i = inactive; ? = inconclusive; . = no result given; [ ] = another dose, or the depositor's remark. Most compounds without a hit are left out; they make up all but 8.8% or so of the library. Unless noted, the call rests on the fitted dose curve; in most records, active means well fitted curve in the direction sought with a large enough effect; inconclusive means small, poorly fitted or top-dose-only effect, or another doubt; inactive means no such curve, though single readings can be large; an effect the other way counts as inactive or inconclusive. Unless noted, on the % scale 0 is the no-effect control and ±100 the full control effect.

SMILES	KB-V1 cytotox	KB-3-1 cytotox	HT1080NT lethal	HT1080 IDH1KD tx	IL-1B inflam inh
NC(=O)/C=C\c1cn(-c2ccccc2)nc1-c1ccc2c(c1)OCCO2	15µM*	i	-2%	-1%	-60*
CC(=O)Nc1ccc2[nH]c(C)cc(=O)c2c1	?	i	-3%	3%	15
C=CCn1c(SCC(=O)N2CCOCC2)nc2sc(CC)cc2c1=O	4.6µM*	i	-2%	-7%	-9
Cc1c(C)n(Cc2ccccc2)c2ccc(C(=O)NC(C)c3ccccc3)cc12 (configuration not stated)	i	i	.	.	.
O=C(c1cc(C2CC2)nn1-c1ccccc1)N1CCN(c2ncc(C(F)(F)F)cc2Cl)CC1	16µM*	i	22%	16%	-10
CN(C)C(=S)N=c1ssc(=S)n1Cc1cccnc1	?	?	-9%	-14%	10
CCn1c(SCC(=O)Nc2nc3ccc(OC)cc3s2)nc2c1c(=O)n(C)c(=O)n2C	2.1µM*	i	1%	?	?
COc1ccccc1N(C)S(=O)(=O)c1ccc(C(=O)Nc2ccncc2)cc1	i	i	-4%	-2%	-1
Clc1ccccc1Cn1nc(-c2ccccc2)nc1-c1ccccc1	15µM*	i	15%	8%	0
C=CCn1c(SCC(N)=O)nc2scc(-c3ccc(C)o3)c2c1=O	i	?	-5%	-1%	36
CC(=O)NC(CC(=O)NCCc1ccccc1)c1ccccc1 (configuration not stated)	i	i	4%	-5%	-8
CCCc1cc(-c2[nH]ncc2-c2ccc3c(c2)OCCCO3)c(O)cc1O	?	?	-11%	-14%	0
CCn1c(SCC(=O)c2[nH]c(C)c(C(C)=O)c2C)nnc1-c1ccncc1	i	i	1%	3%[9.24 µM]	20
COC(=O)c1cc(C(=O)c2ccc(Cl)cc2Cl)cn1C	13µM*	?	4%	0%	0
CCc1ccccc1NC(=O)CN1C(=O)COc2ccc(S(=O)(=O)Nc3ccccc3)cc21	i	i	.	.	.
Cc1cccc(-c2noc(CCC(=O)N3CCN(c4cc(C)ccc4C)CC3)n2)c1	i	i	3%	1%	-6
COc1cccc(-c2nnc(NC(=O)c3ccc(S(=O)(=O)N4CCOCC4)cc3)o2)c1	?	5.8µM*	-14%	-22%	31
COc1cc2c3c(c1)C(C)=CC(C)(C)N3C(=O)C2=O	i	i	10µM*	3.3µM*	0
COC(=O)C1=C(C)N(Cc2ccccc2)C(=NCc2cccc(C(F)(F)F)c2)N[C@H]1c1cccc(F)c1	?	?	?	?	-104*
CCc1ccc(-c2nc(CS(=O)CC(=O)NCCCN3CCC(C)CC3)c(C)o2)cc1 (configuration not stated)	i	i	?	?	-8
C#CC[N+](C)(C)C(C#Cc1ccccc1)CC=C (configuration not stated)	?	?	-17%	?	-73*
CN1CCN(c2cccc3c2S(=O)(=O)N[C@@H](Cc2ccccc2)CO3)CC1	i	i	-6%	1%	-10
CC(C)(C)c1ccccc1NC(=O)Nc1nc(C(N)c2ccccc2Cl)cs1 (configuration not stated)	i	i	?	?	25
Cc1ccc(S(=O)(=O)N[C@@H](Cc2ccccc2)C(=O)CCl)cc1	?	?	?	16µM*	-107*
